Rows were chosen to be rich in hits. Some 7% of all compounds tested hit in one or more screens of this group.
AHR act: human AHR activation. P35869. AHR-responsive luciferase reporter cells, luminescence. activation, % at 5 µM. 320,000 tested, 2.5% active. AID 2796; in the data active means activation above about 47%
rCAG binder: r(CAG) repeat RNA binding; TO-PRO-1 dye displacement fluorescence; inhibition, % at 3 µM; 370,000 tested, 1.3% active; AID 651821;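 active means inhibition above the plate cutoff, the mean of all test compounds on that plate plus 3 SD, cut at about 35% in these data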;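 further: higher means more dye released from RNA so lower well fluorescence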
ADAM17 inh: inhibitors of human ADAM17; 370,000 tested, 0.83% active; P78536; recombinant ADAM17, EDANS/DABCYL FRET peptide cleavage; inhibition, % at 6.95 µM;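 active means inhibition above the mean of compounds lying between control limits plus 3 SD, set per campaign, cut at about 8.5% in these data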
Target sequence (P78536 215-824 limits assumed): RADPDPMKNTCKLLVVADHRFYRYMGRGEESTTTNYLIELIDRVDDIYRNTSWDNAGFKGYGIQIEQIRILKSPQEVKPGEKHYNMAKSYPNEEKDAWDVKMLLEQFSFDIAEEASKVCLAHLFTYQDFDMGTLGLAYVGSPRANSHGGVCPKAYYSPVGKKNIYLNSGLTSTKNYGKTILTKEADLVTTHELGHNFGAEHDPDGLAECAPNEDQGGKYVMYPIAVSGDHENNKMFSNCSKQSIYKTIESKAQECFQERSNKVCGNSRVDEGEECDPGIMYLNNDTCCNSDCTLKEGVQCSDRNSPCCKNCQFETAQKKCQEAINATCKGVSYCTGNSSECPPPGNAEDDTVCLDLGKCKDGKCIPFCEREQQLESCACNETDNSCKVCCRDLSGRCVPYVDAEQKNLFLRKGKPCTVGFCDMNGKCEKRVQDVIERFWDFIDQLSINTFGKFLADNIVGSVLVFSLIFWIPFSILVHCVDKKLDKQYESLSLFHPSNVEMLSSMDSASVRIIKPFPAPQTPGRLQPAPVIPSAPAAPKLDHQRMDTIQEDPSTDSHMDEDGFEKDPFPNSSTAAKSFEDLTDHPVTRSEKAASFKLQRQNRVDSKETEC
ADAM10 inh: ADAM10 inhibition, QFRET primary screen. inhibition, % at 7 µM. 370,000 tested, 0.62% active. recombinant ADAM10, EDANS/DABCYL FRET peptide cleavage, 3 h. O14672;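 active means inhibition above a per-campaign cutoff equal to the mean of compounds falling between control-based bounds plus 3 SD, cut at about 20% in these data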
GRIN3A LBD mod: modulators (binders) of human NR3A ligand-binding domain; NR3A LBD differential scanning fluorimetry, Tm shift; 0% = protein alone, 100% = glycine-bound protein; Tm shift relative to glycine control, % at 25 µM; 340,000 tested, 2.5% active;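 active means melting temperature shift of at least 10% of the positive control shift, at one fixed dose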
KLK7 zymogen act: activates the human kallikrein-7 zymogen | P49862 | purified proKLK7, EDANS-DABCYL substrate fluorescence; 100% is mature enzyme control, 0% vehicle | activation, % at 7 µM | 370,000 tested, 0.9% active | AID 652039;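 active means activation above the mean of all tested compounds plus 3 SD, computed per campaign excluding outliers beyond control limits, cut at about 13% in these data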
ADAM10 confirm: confirmation of inhibitors of human ADAM10. shares compounds with ADAM10 inh. ADAM10 QFRET peptide cleavage, EDANS fluorescence. inhibition, % at 6.95 µM. 2,100 tested, 1% active. AID 743208;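 active means inhibition above about 20% chosen separately for each screening run, limit read from the data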
ADAM17 counter: inhibits human ADAM17 in ADAM10 exosite counter-screen | 2,100 tested, 0.5% active | shares compounds with ADAM10 inh | ADAM17 QFRET peptide cleavage, EDANS fluorescence | AID 743214 | inhibition, % at 6.95 µM;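 active means mean triplicate inhibition above the solvent-only control wells' mean plus 3 SD, cut at about 12% in these data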
Large screens that a line does not name were inactive (follow-up assays come after a bar, where shown).

CC(C)C[C@H](NC(=O)c1nc[nH]c1C(=O)NC(c1ccccc1)c1ccccc1)C(=O)OCc1ccccc1	ADAM10 inh 23 | ADAM10 confirm inactive | ADAM17 counter inactive
COc1ccccc1OC(C)C(=O)Nc1nc(-c2ccc(S(=O)(=O)N3CCOCC3)cc2)cs1 (centres undefined)	ADAM10 inh 21 | ADAM10 confirm inactive | ADAM17 counter inactive
COc1ccc(N2CCN(C(=O)CN(c3ccc(OC)cc3)S(=O)(=O)c3ccccc3)CC2)cc1	ADAM10 inh 21 | ADAM10 confirm inactive | ADAM17 counter inactive
O=C(Nc1cc(Sc2ccccn2)cc([N+](=O)[O-])c1)c1cccc(Cl)c1	ADAM10 inh 20 | ADAM10 confirm inactive | ADAM17 counter inactive
C=CCN1c2ccccc2[C@]23C[C@@H](C(=O)OC)N(C(=O)NC4CCCC4)C2=NC(C(=O)OC)=C(C(=O)OC)[C@H]13	ADAM17 inh 10, ADAM10 inh 21 | ADAM10 confirm inactive | ADAM17 counter inactive
Cc1noc(C)c1S(=O)(=O)N(C)C[C@H]1Oc2ccc(NC(=O)CCC(F)(F)F)cc2C(=O)N([C@H](C)CO)C[C@@H]1C	none
COc1ccc(NC(=O)c2ccc(-c3ccccc3)cc2)cc1NS(=O)(=O)c1ccc(F)cc1	ADAM10 inh 24 | ADAM10 confirm 31 | ADAM17 counter inactive
O=C(N[C@@H](Cc1cccnc1)C(=O)N1CCC[C@H]1C(=O)NCCc1ccccc1Cl)c1ccccc1	none (no result: AHR act, GRIN3A LBD mod)
Fc1ccc(NC(=S)Nc2cc(-c3ccccc3)[nH]n2)cc1Cl	AHR act 53, ADAM10 inh 22, GRIN3A LBD mod 26 | ADAM10 confirm inactive | ADAM17 counter inactive
C(=N\Nc1nnnn1-c1ccccc1)/c1ccncc1	none
FC(F)(F)c1cccc(-c2cc3nc(NCCCn4ccnc4)ccn3n2)c1	none (no result: AHR act, GRIN3A LBD mod)
CCN(CC)c1ccc(-n2c(O)c(C=C3N=c4ccccc4=N3)sc2=S)cc1	none
O=C(NC1CCCC1)c1cc2nc(-c3ccccc3)cc(-c3ccccc3)n2n1	none
O=C(Cc1noc2ccccc12)NNC(=S)Nc1ccccc1	ADAM10 inh 20 | ADAM10 confirm inactive | ADAM17 counter inactive
COCc1cc(N2CCN(C(=O)OC(C)(C)C)C[C@@H]2C)ccc1N1CC[C@@H](O)C1	none (no result: AHR act, GRIN3A LBD mod)
CSc1ccc(CN(C)C(=O)c2ccc(S(=O)(=O)Nc3ccccc3)cc2)cc1	ADAM10 inh 21 | ADAM10 confirm inactive | ADAM17 counter inactive
COC(=O)CC#C[C@H](C)[C@@H](NS(C)(=O)=O)C(C)(C)COCc1ccccc1	none (no result: AHR act, GRIN3A LBD mod)
CCNC(=S)Nc1scc(-c2ccccc2)c1C(=O)OCC	ADAM10 inh 26 | ADAM10 confirm inactive | ADAM17 counter inactive
N#CC1=C(N)NC(SCc2ccc(Br)cc2)=C(C#N)C12CCCCC2	ADAM10 inh 25, GRIN3A LBD mod 11 | ADAM10 confirm inactive | ADAM17 counter inactive
Cc1cnn(CCC(=O)NNC(=S)Nc2ccc(F)cc2)c1	ADAM10 inh 20 | ADAM10 confirm inactive | ADAM17 counter inactive
Cc1ccc(NS(=O)(=O)c2ccc(NC(=O)c3cccc(NC(=O)C(C)C)c3)cc2)cc1	ADAM10 inh 24, GRIN3A LBD mod 18 | ADAM10 confirm inactive | ADAM17 counter inactive
O=C(CNC(=O)c1nc[nH]c1C(=O)N1CCc2ccccc2C1)OCc1ccccc1	ADAM10 inh 22 | ADAM10 confirm inactive | ADAM17 counter inactive
Cc1ccc(S(=O)(=O)N2CCC(=O)N(C(COCc3ccccc3)Cc3ccccc3)CC2)cc1 (centres undefined)	none
CC(=O)Nc1sc2c(c1-c1nc(-c3ccccc3)cs1)CCN(C(C)C)C2	none (no result: AHR act, rCAG binder, GRIN3A LBD mod, KLK7 zymogen act)
O=C(CSc1nnc(COc2ccc(F)cc2)o1)N1c2ccccc2CCc2ccccc21	ADAM10 inh 20 | ADAM10 confirm inactive | ADAM17 counter inactive
N=c1c2c(ccn1Cc1ccccc1)Oc1ccc3ccccc3c1C2c1ccccc1 (centres undefined)	none (no result: AHR act, rCAG binder, GRIN3A LBD mod, KLK7 zymogen act)
Cc1ccc(S(=O)(=O)Oc2cccc(/C=N/n3cnnc3)c2)cc1	none
COc1cccc(NC(=S)Nc2ccc(O)cc2)c1	none
O=C(O)c1ccc(C(=O)Nc2ccc(F)cc2)cc1	none
COc1ccc(N=C2NN=C(c3ccc4c(c3)OCCO4)CS2)cc1	none
COc1cccc(CNc2ccc(Br)cn2)c1O	ADAM10 inh 25 | ADAM10 confirm inactive | ADAM17 counter inactive
COC(=O)C1=C(C(=O)OC)[C@@]2([C@H](Cc3ccc(C)cc3)Nc3ccccc3)C=C[C@@H]1O2	none (no result: AHR act, rCAG binder, GRIN3A LBD mod, KLK7 zymogen act)
CC(=O)Nc1nc(-c2ccc([N+](=O)[O-])cc2)cs1	none
O=C(CN1CCN(S(=O)(=O)c2ccc(Br)cc2)CC1)Nc1ccc2c(c1)OCO2	ADAM10 inh 21 | ADAM10 confirm inactive | ADAM17 counter inactive
CCOc1cc(CNCCO)cc(Br)c1OCc1ccccc1Cl	none
CCC1(c2ccccc2)NC(=O)N(CC(=O)N(CC(=O)Nc2ccccc2C(F)(F)F)Cc2ccco2)C1=O (centres undefined)	ADAM10 inh 81 | ADAM10 confirm inactive | ADAM17 counter inactive
COc1cc2cc(C(=O)N(C)Cc3ccccc3)[nH]c2cc1OC	none (no result: AHR act)
C[C@@H]1CN([C@@H](C)CN(C)C)C(=O)c2cc(NC(=O)Nc3ccccc3)ccc2O[C@@H](C)CCCCO[C@H]1CN(C)S(=O)(=O)c1ccc(F)cc1	none (no result: AHR act, rCAG binder, GRIN3A LBD mod, KLK7 zymogen act)
COc1ccc(S(=O)(=O)N(C)CC(=O)NC2CCCCC2)cc1OC	none
O=C(NCc1nc2ccccc2[nH]1)C1=C[C@H](c2coc3ccccc3c2=O)C[C@H](OCc2ccc(CO)cc2)O1	ADAM10 inh 24 | ADAM10 confirm inactive | ADAM17 counter inactive
COc1ccc(CC(N)c2csc(Nc3cc(NCc4ccco4)ncn3)n2)cc1 (centres undefined)	none (no result: AHR act, GRIN3A LBD mod)
CCOc1ccc(CCN2C(=S)N([C@@H](Cc3ccccc3)CN3CCC[C@@H]3CN3C(=S)NC[C@@H]3Cc3ccc(O)cc3)C[C@@H]2CC(C)C)cc1	none (no result: AHR act, GRIN3A LBD mod)
NS(=O)(=O)c1ccc(N/N=C/c2cn(-c3ccccc3)nc2-c2cccs2)c([N+](=O)[O-])c1	none
COc1ccc(-n2cnc3ccccc32)cc1	none
CC(Nc1ccc(Cl)cc1)c1cc(Cl)ccc1O (centres undefined)	ADAM10 inh 23 | ADAM10 confirm inactive | ADAM17 counter inactive
O=C(N[C@@H](Cc1ccccc1)C(=O)OCc1ccccc1)c1nc[nH]c1C(=O)NCc1ccccc1	ADAM10 inh 21 | ADAM10 confirm inactive | ADAM17 counter inactive
O=S(=O)(c1ccccc1)c1ccc(C(F)(F)F)cn1	none
Cc1cc(C)c(C#N)c(SCc2ccccc2)n1	ADAM10 inh 23 | ADAM10 confirm inactive | ADAM17 counter inactive
COc1ccc(CN2C(C(=O)NC3CCCC3)CSCCS2(=O)=O)cc1 (centres undefined)	none (no result: AHR act, GRIN3A LBD mod)
COc1ccccc1-c1ccc2c(c1)C(C)(Cc1cc(Cl)ccc1C(F)(F)F)C(=O)N2 (centres undefined)	ADAM10 inh 21 (no result: AHR act, GRIN3A LBD mod) | ADAM10 confirm inactive | ADAM17 counter inactive
Cc1ccccc1Cn1ccc(NC(=O)c2cnn3c2NC(c2ccccc2)CC3C(F)(F)F)n1 (centres undefined)	ADAM10 inh 21 | ADAM10 confirm inactive | ADAM17 counter inactive

Bioassay records as filed in PubChem BioAssay.
